Measurements published in PubChem BioAssay AID624441 (Broad Institute, 2012).
Unmarked numbers belong to inactive results.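 Rule for the calls: active = activation curve reaches 40% at a concentration no higher than the top valid dose tested; inactive = signal falling instead of rising, plus the rest.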

Assay: reactive oxygen species induction in U2OS, dose response, U2OS cells, fluorescence, dry powder (AID 624441)
Settings: U2OS ROS induction, H2DCF-DA fluorescence, stronger effect = higher value; at 19.5 µM unless noted

SMILES	max activation
Nc1nc(SCc2ccc(Cl)cc2Cl)ns1	43.7%
O=C(Nc1ccccc1)Nc1nc(SCc2ccccc2)ns1	-12% [at 10 µM]
Cc1ccccc1CSc1n[nH]c(N)n1	26% [at 0.0195 µM]
Cc1ccccc1CSc1nnc(N)s1	9.38%
O=C(Nc1nc(SCc2ccccc2)ns1)C1CC=CCC1 (configuration not stated)	33.9% [at 38 µM]
Nc1nc(SCc2ccc(F)cc2)ns1	27%
Cc1ccccc1CSc1nsc(N)n1	36.4% [at 5 µM]
Cc1cccc(CSc2nsc(N)n2)c1	19.3% [at 1.2 µM]
Nc1nc(SCc2ccccc2)ns1	18.5% [at 0.3 µM]
Nc1nc(S(=O)(=O)Cc2ccccc2)ns1	20.7% [at 0.0195 µM]
Nc1nc(SCc2ccccc2Cl)ns1	15.6% [at 0.0001 µM]
O=C(Nc1nc(SCc2ccccc2)ns1)C1CCC1	11.4%
